Laboratory results reported in PubChem BioAssay (NCATS).
“And” between values parts separate entries of the source, which are not always exact repeats. Equal values may be shown once. The source made the active and inactive calls. The call rests on the fitted dose curve.

Target: Glucocorticoid receptor (Homo sapiens) (UniProt P04150)
Test: GR-EFC Redistribution (AID 451)
Conditions: CHO-K1 GR-EFC translocation, beta-gal luminescence, 2 h
Procedure, shortened: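 CHO-K1 cells expressing nuclear EA and GR-ED fragments of b-gal; compounds titrated up to 46 uM final, 2 h at 37 C. GR nuclear translocation read as complemented b-gal luminescence after 1 h RT detection.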
Potency means the concentration at half of the fitted maximal effect.

Glucocorticoid receptor (Homo sapiens), sequence (P04150 whole entry, looked up): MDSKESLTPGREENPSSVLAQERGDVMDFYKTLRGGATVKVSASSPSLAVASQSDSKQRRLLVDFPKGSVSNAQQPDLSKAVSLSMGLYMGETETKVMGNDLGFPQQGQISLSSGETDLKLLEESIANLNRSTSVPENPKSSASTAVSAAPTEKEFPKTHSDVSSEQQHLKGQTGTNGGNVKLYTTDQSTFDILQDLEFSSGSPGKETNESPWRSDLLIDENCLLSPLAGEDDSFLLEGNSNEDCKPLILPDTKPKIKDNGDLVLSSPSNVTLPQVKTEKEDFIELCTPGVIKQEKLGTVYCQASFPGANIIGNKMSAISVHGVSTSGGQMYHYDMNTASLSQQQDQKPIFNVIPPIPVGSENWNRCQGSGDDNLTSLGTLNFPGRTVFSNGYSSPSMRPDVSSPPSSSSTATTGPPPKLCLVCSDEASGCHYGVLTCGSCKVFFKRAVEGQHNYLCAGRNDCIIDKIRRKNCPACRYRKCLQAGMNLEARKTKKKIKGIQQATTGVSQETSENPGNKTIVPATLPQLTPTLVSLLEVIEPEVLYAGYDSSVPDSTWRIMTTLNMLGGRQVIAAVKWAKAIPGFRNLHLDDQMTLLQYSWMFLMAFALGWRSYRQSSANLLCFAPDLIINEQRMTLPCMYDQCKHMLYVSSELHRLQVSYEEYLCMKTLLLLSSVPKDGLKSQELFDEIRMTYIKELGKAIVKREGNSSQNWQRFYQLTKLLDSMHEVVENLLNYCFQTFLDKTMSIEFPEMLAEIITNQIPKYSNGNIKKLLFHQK

| Compound | Potency |
| --- | --- |
| CCCn1c(C)c(C(=O)c2ccc3ccccc3c2)c2ccccc21 | > 46 µM (inactive) |
| C[N+]1(C)CCN(c2ccccc2)CC1 | > 46 µM (inactive) |
| Cc1c2ccncc2c(C)c2c1[nH]c1ccccc12 | > 46 µM (inactive) and > 20.6 µM (inactive) |
| NCCCP(=O)(O)O | > 46 µM (inactive) |
| Clc1ccc(N2C[C@H]3CC[C@@H](C2)N3)nn1 | > 46 µM (inactive) |
| CCCN(CCC)C1Cc2cc(OC)c(OC)cc2C1 | > 46 µM (inactive) |
| NC(N)=NOCC[C@H](N)C(=O)O | > 46 µM (inactive) and > 20.6 µM (inactive) |
| CC(C)NP(=O)(NC(C)C)OP(=O)(NC(C)C)NC(C)C | > 46 µM (inactive) |
| Clc1cc(I)cc(Cl)c1NC1=NCCN1 | > 46 µM (inactive) |
| CCCn1c(=O)c2[nH]c(C3CCCC3)nc2n(CCCOC(=O)c2ccc(S(=O)(=O)F)cc2)c1=O | > 46 µM (inactive) |
| CN1CCC(c2c[nH]c3ccc(O)cc23)CC1 | > 46 µM (inactive) |
| CP(=O)(O)C1=CCNCC1 | > 46 µM (inactive) |
| Cc1[nH]c2ccc(O)cc2c1CCN | > 46 µM (inactive) |
| CN1CCc2cc(O)cc3c2[C@H]1Cc1ccc(O)c(O)c1-3 | > 46 µM (inactive) |
| O=S(=O)(O)c1cc(O)ccc1O | > 20.6 µM (inactive) |
| CCC1(C)CC(=O)NC(=O)C1 | > 20.6 µM (inactive) |
| CCCN(CCC)[C@H]1CCc2c(F)ccc(O)c2C1 | > 46 µM (inactive) |
| C[C@H](N)CN1CCc2ccc(Br)cc21 | > 46 µM (inactive) |
| CCCN(CCC)CCc1c[nH]c2ccc(C(N)=O)cc12 | > 46 µM (inactive) |
| C[C@@H]1[C@@H]2Cc3ccc(O)cc3[C@@]1(C)CCN2CC1CC1 | > 46 µM (inactive) |
| O=[N+]([O-])c1ccc2nc(N3CCNCC3)ccc2c1 | > 46 µM (inactive) |
| O=S1(=O)N(CCN2CC=C(c3c[nH]c4cc(F)ccc34)CC2)c2cccc3c2N1CCC3 | > 46 µM (inactive) |
| NC(=O)c1cc(N2CC2)c([N+](=O)[O-])cc1[N+](=O)[O-] | > 46 µM (inactive) |
| C[N+](C)(C)CC#CCOC(=O)Nc1cccc(Cl)c1 | > 46 µM (inactive) |
| Nc1ccc(CCN2CCN(c3cccc(C(F)(F)F)c3)CC2)cc1 | > 46 µM (inactive) |
| O=[N+]([O-])c1cc(O)c(O)c([N+](=O)[O-])c1 | > 46 µM (inactive) |
| NNC(N)=O | > 46 µM (inactive) |
